Holding throughout (assay): NCI-60 one-dose screen, 48 h (100 = growth as untreated, 0 = no growth, -100 = all killed)
One experiment relates to SR leukemia. The conditions noted are these: 10 µM unless noted.
In the next experiment the test system is RPMI-8226 leukemia. To be noted: 10 µM unless noted.
In the next experiment the test system is OVCAR-8 ovarian. The conditions noted are these: 10 µM unless noted.
Another experiment relates to OVCAR-5 ovarian. To be noted: 10 µM unless noted.
The next experiment relates to OVCAR-4 ovarian. To be noted: 10 µM unless noted.
Another experiment deals with SK-OV-3 ovarian. The conditions noted are these: 10 µM unless noted.
The next experiment concerns IGROV1 ovarian. The conditions noted are these: 10 µM unless noted.
The test system of the next experiment is OVCAR-3 ovarian. The conditions noted are these: 10 µM unless noted.
The test system of another experiment is NCI/ADR-RES ovarian. To be noted: 10 µM unless noted.
In another experiment the test system is T-47D breast. The conditions noted are these: 10 µM unless noted.
In another experiment the test system is BT-549 breast. To be noted: 10 µM unless noted.
Another experiment relates to MDA-MB-435 melanoma. The conditions noted are these: 10 µM unless noted.
The next experiment relates to SW-620 colon. To be noted: 10 µM unless noted.
For the next experiment, the system named is MCF7 breast. The conditions noted are these: 10 µM unless noted.
The test system of another experiment is HCT-116 colon. The conditions noted are these: 10 µM unless noted.
In another experiment the test system is HCC-2998 colon. The conditions noted are these: 10 µM.
The subject of a further experiment is KM12 colon. To be noted: 10 µM unless noted.

SMILES strings stand for the structures. About 83,000 compounds went through this panel and 20% of them were active in at least one assay; those are over-represented in the sample as a whole.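 Single-concentration screen, 48 h exposure, 96-well plates. Endpoint: percent growth. Below 10 = active.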 Values without a mark were called inactive. The source made the active and inactive calls.

Turning to `C=CC(=O)Nc1cc2c(Nc3ccc(F)c(Cl)c3)ncnc2cc1C#CC(C)(C)N1CCN(C)CC1`, the growth is -14.2% (active) with SR leukemia; -34.2% (active) in the experiment with RPMI-8226 leukemia; -73.5% (active) with OVCAR-8 ovarian; -95.5% (active) with OVCAR-5 ovarian; -96.2% (active) in the experiment with OVCAR-4 ovarian; -96.6% (active) in the experiment with SK-OV-3 ovarian. For the same compound, the growth was -73.9% (active) with IGROV1 ovarian; -96.7% (active) in the experiment with OVCAR-3 ovarian; -52.2% (active) in the experiment with NCI/ADR-RES ovarian; -81.5% (active) with T-47D breast; -94% (active) with BT-549 breast; -98.1% (active) in the experiment on MDA-MB-435 melanoma. Also, the growth with SW-620 colon is -78% (active); in the experiment on MCF7 breast, -65.2% (active); in the experiment with HCT-116 colon, -92.6% (active); in the experiment with HCC-2998 colon it was -81.5% (active); in the experiment with KM12 colon it was -90.2% (active).
Take `Cn1ccnc1C(=O)/C=C/c1ccc(CC(=O)Nc2ccc(S(F)(F)(F)(F)F)cc2)cc1`: the growth in the experiment with SR leukemia is 0.968% (active); with RPMI-8226 leukemia, -18.8% (active); in the experiment with OVCAR-8 ovarian, -14.1% (active); with OVCAR-5 ovarian, -38.1% (active); with OVCAR-4 ovarian, 17.5%; in the experiment with SK-OV-3 ovarian, 18.4%. Besides, the growth in the experiment with IGROV1 ovarian is -17.5% (active); in the experiment on OVCAR-3 ovarian, 6.7% (active); with NCI/ADR-RES ovarian, 7.59% (active); in the experiment on T-47D breast it was -7.73% (active); with BT-549 breast, -50.6% (active); in the experiment with MDA-MB-435 melanoma it was 15.1%. Further, the growth with SW-620 colon was 3.88% (active); with MCF7 breast, 10.2%; with HCT-116 colon it was -63.5% (active); in the experiment with HCC-2998 colon, -65.1% (active); in the experiment on KM12 colon, -56.9% (active).
As to `CC(C)Nc1cc(-c2c[nH]c(C(=O)N[C@H](CO)c3cccc(Cl)c3)c2)c(Cl)cn1`, the growth in the experiment with SR leukemia is 23.9%; in the experiment on RPMI-8226 leukemia, 21.8%; in the experiment on OVCAR-8 ovarian it was 35%; in the experiment with OVCAR-5 ovarian it was 19.5%; with OVCAR-4 ovarian it was 42.2%; in the experiment with SK-OV-3 ovarian, 23.3%. In addition, the growth with IGROV1 ovarian is 18.4%; with OVCAR-3 ovarian, 75.9%; in the experiment on NCI/ADR-RES ovarian, 47.9%; in the experiment with T-47D breast it was 34.7%; in the experiment on BT-549 breast it was 57.3%; with MDA-MB-435 melanoma, 21.7%. In addition, the growth is 20.6% in the experiment on SW-620 colon; 27.9% in the experiment on MCF7 breast; 15.7% in the experiment on HCT-116 colon; -10.9% (active) in the experiment with HCC-2998 colon; 18.7% with KM12 colon.
As for `COC(=O)N[C@@H](C)CNc1nccc(-c2cn(C(C)C)nc2-c2cc(Cl)cc(NS(C)(=O)=O)c2F)n1`, the growth is 51.7% in the experiment on SR leukemia; 113% with RPMI-8226 leukemia; 72.5% in the experiment with OVCAR-8 ovarian; 42.9% with OVCAR-5 ovarian; 71.4% in the experiment on OVCAR-4 ovarian; 22.8% in the experiment with SK-OV-3 ovarian. For the same compound, the growth is 42.2% with IGROV1 ovarian; 87% in the experiment with OVCAR-3 ovarian; 96.8% with NCI/ADR-RES ovarian; 79.3% with T-47D breast; 72.9% with BT-549 breast; 25.5% in the experiment on MDA-MB-435 melanoma. The growth was 52.7% with SW-620 colon; 95.2% with MCF7 breast; 19.5% with HCT-116 colon; 69.6% in the experiment with HCC-2998 colon; 69.7% in the experiment on KM12 colon.
In the case of `CC1(COc2ccc3c(c2)ncn3-c2ccc3cccc(N4CCC(N)CC4)c3n2)COC1`, the growth in the experiment on SR leukemia is -6.81% (active); in the experiment with RPMI-8226 leukemia, 0.988% (active); with OVCAR-8 ovarian it was 3.53% (active); with OVCAR-5 ovarian, 10.3%; with OVCAR-4 ovarian, 29.2%; with SK-OV-3 ovarian, 54.2%. The growth is 22.7% with IGROV1 ovarian; 37.2% in the experiment with OVCAR-3 ovarian; 51.5% in the experiment on NCI/ADR-RES ovarian; 81.7% with T-47D breast; 43.1% in the experiment with BT-549 breast; 65.5% in the experiment with MDA-MB-435 melanoma. The growth in the experiment on SW-620 colon was 1.95% (active); with MCF7 breast, -10.1% (active); in the experiment with HCT-116 colon, -45.6% (active); in the experiment with HCC-2998 colon, 31.2%; with KM12 colon, 6.35% (active).
For `CN(C)CCOC(=O)Nc1nc2ccc(Sc3ccccc3)cc2[nH]1`, the growth in the experiment with SR leukemia was 22%; in the experiment with RPMI-8226 leukemia it was 19.2%; with OVCAR-8 ovarian, 39.4%; with OVCAR-5 ovarian, 59.8%; with OVCAR-4 ovarian, 73.4%; in the experiment with SK-OV-3 ovarian it was 33.6%. The growth in the experiment with IGROV1 ovarian is 44.9%; with OVCAR-3 ovarian, 22.8%; in the experiment on NCI/ADR-RES ovarian, 18.1%; in the experiment on T-47D breast, 22.6%; with BT-549 breast it was 48.4%; in the experiment with MDA-MB-435 melanoma, -54.2% (active). Moreover, the growth with SW-620 colon is 23%; in the experiment on MCF7 breast, 22.7%; with HCT-116 colon, 30.9%; in the experiment with HCC-2998 colon, 61.3%; with KM12 colon, 20.8%.
For `Cc1ncc(-c2ccnc(Nc3ccc(S(C)(=O)=O)cc3)n2)n1C(C)C`, the growth was -18.3% (active) in the experiment on SR leukemia; -0.427% (active) in the experiment with RPMI-8226 leukemia; 6.22% (active) in the experiment on OVCAR-8 ovarian; -0.123% (active) with OVCAR-5 ovarian; 3.33% (active) in the experiment on OVCAR-4 ovarian; 11.6% with SK-OV-3 ovarian. Moreover, the growth was -10.8% (active) in the experiment with IGROV1 ovarian; 8.42% (active) with OVCAR-3 ovarian; 1.79% (active) in the experiment with NCI/ADR-RES ovarian; -12.3% (active) in the experiment on T-47D breast; -11.4% (active) with BT-549 breast; -45.2% (active) in the experiment with MDA-MB-435 melanoma. In addition, the growth with SW-620 colon is 0.356% (active); in the experiment with MCF7 breast, 2.6% (active); with HCT-116 colon it was -0.0408% (active); in the experiment with HCC-2998 colon it was -15.6% (active); with KM12 colon, -68.7% (active).
For the compound `COc1ccc(S(=O)(=O)N(C(C)=O)c2ccccc2/C=C/c2cc[n+]([O-])cc2)cc1`, the growth with SR leukemia was 16.4%; in the experiment on RPMI-8226 leukemia it was 22.2%; in the experiment with OVCAR-8 ovarian, 14.9%; in the experiment with OVCAR-5 ovarian, 35.4%; in the experiment with OVCAR-4 ovarian it was 42.4%; with SK-OV-3 ovarian it was 6.17% (active). For the same compound, the growth is 24.5% with IGROV1 ovarian; 28.2% with OVCAR-3 ovarian; 17.5% in the experiment on NCI/ADR-RES ovarian; 27.2% with T-47D breast; 16.2% in the experiment with BT-549 breast; -50.8% (active) in the experiment with MDA-MB-435 melanoma. For the same compound, the growth was 23.6% in the experiment on SW-620 colon; 15.2% with MCF7 breast; 5.12% (active) in the experiment with HCT-116 colon; 8.66% (active) in the experiment with HCC-2998 colon; 14% in the experiment on KM12 colon.
As for `C=CC(=O)N1CCC[C@H](n2c(=O)n(-c3ccc(Oc4ccccc4)cc3)c3c(N)ncnc32)C1`, the growth was 74% in the experiment on SR leukemia; 76.4% with RPMI-8226 leukemia; 65.8% in the experiment on OVCAR-8 ovarian; 86.6% in the experiment with OVCAR-5 ovarian; 85.3% with OVCAR-4 ovarian; 3% (active) in the experiment with SK-OV-3 ovarian. Also, the growth in the experiment on IGROV1 ovarian is 30.7%; with OVCAR-3 ovarian, 76.4%; in the experiment on NCI/ADR-RES ovarian it was 74.9%; in the experiment on T-47D breast, 37.7%; with BT-549 breast, 91.9%; in the experiment on MDA-MB-435 melanoma, 101%. Further, the growth in the experiment with SW-620 colon was 97.4%; in the experiment with MCF7 breast, 86.5%; in the experiment on HCT-116 colon, 74%; with HCC-2998 colon it was 100%; in the experiment on KM12 colon it was 92.1%.

For the origin of these results see PubChem BioAssay (NCI).
